Bioassay records as filed in PubChem BioAssay.
An excerpt weighted towards active compounds, which were near 1.8% of everything screened.
EWS-Fli block = blocks EWS/Fli oncoprotein-driven transcription; A673 NR0B1-luciferase reporter, viability-normalised; inhibition, % at 12.6 µM; 350,000 tested, 0.67% active; AID 651661;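 active = mean inhibition of at least 50% after viability correction, with every replicate also passing that limit; inconclusive = mean reaches 50% but only one of two replicates passes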;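 note: firefly luciferase signal divided by Alamar Blue viability fluorescence both relative to DMSO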
LGR2 antag = Drosophila LGR2 receptor signaling inhibition; HEK293 LGR2, CRE-luciferase, bursicon-stimulated, 4 h; inhibition, % at 9.99 µM; 380,000 tested, 0.35% active; AID 720647;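 active = drop in luminescence signal, shown as inhibition above about 50% in the replicate tests, limit read from the data, passing the limit was not always enough; inconclusive = probably only some replicates passing the limit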;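 note: agonist challenge used bursicon conditioned medium at about half maximal strength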
CFTR F508del cor = CFTR F508del correction in bronchial cells | activity (quench increase), % at 7.58 µM | CFBE cells, YFP halide quenching; stimulated with forskolin plus potentiator P3; % fluorescence drop versus neutral controls | 350,000 tested, 0.36% active | AID 720511;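 active = mean added fluorescence quench of at least 8% versus neutral control, with both replicates also reaching 8%; inconclusive = only one of the mean or replicate conditions met; inactive = mean below 8% and not both replicates reaching 8%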;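 note: cells transiently co-express mutant CFTR-F508del with the halide-sensitive YFP; corrector assay measuring rescue of mutant channel to the surface after 24 h compound exposure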
RAD54 branch = inhibitors of human RAD54 branch migration; RAD54 Holliday junction branch migration, FAM/BHQ fluorescence; inhibition, % at 10.4 µM; 360,000 tested, 0.14% active; AID 602329;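 active = mean normalized replicate activity at least 40 and at least half of replicates scoring 40 or more; inconclusive = only one of the two criteria met; inactive = mean below 40 and under half of replicates reaching 40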;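 note: 0% = median of neutral control wells and 100% = median of positive control wells; inhibitors cause a drop in the FAM fluorescence signal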
GSIS activator = GLuc luminescence reporter in INS-1E cells, primary screen for activators of glucose-dependent secretion of insulin. INS-1E GLuc reporter insulin secretion, 2-3 h. activation, % at 16.6 µM. 370,000 tested, 0.61% active;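 active = lowest replicate activation of at least 40%, so every replicate reaches that level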;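 note: 0% = median of neutral control wells and 100% = median of IBMX positive control wells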
RAD52 inh = RAD52 (human) annealing inhibition. P43351. recombinant RAD52 DNA annealing, FRET fluorescence. inhibition, % at 18.7 µM. 360,000 tested, 0.46% active. AID 651710;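 active = every replicate showing at least 50% inhibition; inconclusive = mean inhibition at least 50% but not in every replicate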
Target sequence (P43351 whole entry, looked up): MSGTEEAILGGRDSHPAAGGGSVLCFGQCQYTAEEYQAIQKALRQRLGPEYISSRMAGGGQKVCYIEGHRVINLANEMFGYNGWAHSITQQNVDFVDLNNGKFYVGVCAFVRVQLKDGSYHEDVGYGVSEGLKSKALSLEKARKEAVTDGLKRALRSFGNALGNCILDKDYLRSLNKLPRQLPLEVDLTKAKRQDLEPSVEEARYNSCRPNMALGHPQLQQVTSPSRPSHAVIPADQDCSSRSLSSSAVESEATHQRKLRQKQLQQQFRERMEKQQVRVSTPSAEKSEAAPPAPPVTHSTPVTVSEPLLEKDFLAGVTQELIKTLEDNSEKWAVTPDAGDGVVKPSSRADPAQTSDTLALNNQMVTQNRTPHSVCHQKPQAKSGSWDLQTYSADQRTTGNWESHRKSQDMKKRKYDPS
* marks the source's active call; other numbers are inactive results; ? = inconclusive; . = not tested or not shown; ! = repeats disagree.

SMILES	EWS-Fli block	LGR2 antag	CFTR F508del cor	RAD54 branch	GSIS activator	RAD52 inh
CC(C)Cn1c(O)c(/C=C2\C=NN=C2c2ccccc2)sc1=S	9	-8	-2	.	83*	.
CCOC(=O)c1cnc2c(cnn2C)c1Oc1ccc(OC)cc1	3	-2	2	.	62*	-24
CC1CN(C(=O)CCC(=O)NCCc2ccccc2)c2ccccc2O1 (stereo not drawn)	-18	-32	3	11	-19	-8
CSc1nc(NC(C)C)nc(N2CCOCC2)n1	.	-19	.	10	116*	.
CCOCCOC(=O)C(C)Sc1n[nH]c(=O)[nH]c1=O (stereo not drawn)	.	.	.	-9	.	.
N#Cc1ccccc1/C=N/Nc1nc(-c2ccccc2)c2cc(Br)ccc2n1	.	.	.	3	.	.
C[C@H](CO)N1C[C@H](C)[C@H](CN(C)C(=O)Nc2ccc3c(c2)OCO3)OCCCC[C@H](C)Oc2ccc(NC(=O)C3CCCCC3)cc2C1=O	0	57*	1	-5	-13	-12
Cc1ccc(-c2csc(Nc3ccccn3)n2)cc1	10	81*	8.7*	-4	-10	-12
Cc1cc(C)nc(N(C#N)Cc2ccc(Cl)cc2)n1	-3	-6	0	.	-5	-5
CN1CCN(C(=O)c2ccccc2NC(=O)c2sc3ccccc3c2Cl)CC1	2	11	1	7	19	7
O=C(/C=C/c1cccc([N+](=O)[O-])c1)n1cnc2ccccc21	65*	24	2	.	-27	-2
CCCn1c(N)c(C(=O)CSc2nnc3ccccn23)c(=O)[nH]c1=O	-3	36	-1	.	-2	-3
CN(CC(=O)NCCc1ccc(S(N)(=O)=O)cc1)S(=O)(=O)c1ccc(Br)s1	-8	-1	1	-18	16	-9
O=C(Nc1ccc(-c2nc3ccccc3o2)cc1)c1ccc(N2CCOCC2)c([N+](=O)[O-])c1	16	13	1	.	2	-18
CCCN(CCC)CCNC(=O)c1cc2c(-c3ccccc3F)nn(C)c2s1	-5	4	2	.	-1	20
CNc1ccccc1C(=O)OCC(=O)Nc1ccc2c(c1)OCO2	-4	-13	0	-9	31	-11
COc1ccc(NC(=O)N(C)C[C@@H]2Oc3cc(-c4cccc(C(=O)N(C)C)c4)ccc3S(=O)(=O)N([C@@H](C)CO)C[C@H]2C)cc1	3	-1	0	1	-7	2
CCOc1nc(NC(=O)NS(=O)(=O)c2cccc(Cl)c2)nc(-c2ccccc2)n1	-5	-20	.	-6	71*	-3
COc1cccc(Cn2cccc(NC(=O)Nc3ccccc3C)c2=O)c1	12	5	2	.	-2	-10
O=[N+]([O-])c1c(Nc2ccccc2O)cc(Cl)c2nonc12	66*	38	-6	18	-1	2
O=C(NC1CCC(O)CC1)c1cc(Cl)c2c(c1)OCCO2 (stereo not drawn)	-5	-29	-1	-1	12	-44
CCN(CC)c1ccc(/C=C(/C#N)c2nc3ccc(C)cc3[nH]2)c(OC(C)C)c1	3	0	17*	-16	15	-417
NC(=O)c1cc([N+](=O)[O-])ccc1NCc1ccc(F)cc1	-59	-24	-1	-2	16	-3
O=C1NC[C@H](c2ccccc2)OC(=O)[C@@H](Cc2ccc(F)cc2)C/C=C\C[C@H]1CC(=O)N(CCO)Cc1ccccc1	19	61*	4	1	-22	-13
Cc1ccc(NS(=O)(=O)c2cc(C(=O)N3CCN(C)CC3)ccc2C)cc1	.	.	.	-1	.	.
SMILES	EWS-Fli block	LGR2 antag	CFTR F508del cor	RAD54 branch	GSIS activator	RAD52 inh
Cc1ccc(S(=O)(=O)NCc2ccccc2)cc1C(=O)N1CC(C)CC(C)C1 (stereo not drawn)	4	10	8.3*	-2	-60	-10
O=C(NCCOc1ccccc1F)c1cc([N+](=O)[O-])ccc1N1CCOCC1	49	-4	8.3*	0	-5	-6
Cc1ccc(S(=O)(=O)Nc2ccc(C(=O)NCCCn3ccnc3)cc2)cc1[N+](=O)[O-]	1	10	-1	6	44*	-6
O=C(OCCC12CC3CC(CC(C3)C1)C2)c1ccc(NCc2cc(O)ccc2O)cc1	68*	-22	-8	.	49	-16
COc1cc(CNCCO)cc(Cl)c1OCc1ccc(Cl)cc1Cl	6	?	-2	.	42*	43
O=C(CC(=O)Nc1ccc(Cl)cc1Cl)Nc1ccc(Cl)cc1Cl	3	-8	2	-5	-14	-7
CC(=O)NC(=S)Nc1ccc(NC(=S)NC(=O)/C=C/c2ccco2)cc1	18	2	14*	.	-4	-11
CCCCCc1cc(=O)oc2c(C(CCN3CCCC(C)C3)c3ccc(OC)cc3)c(OC)cc(OC)c12 (stereo not drawn)	43	25	0	6	339*	16
Cc1nn(S(=O)(=O)c2ccc(Cl)cc2)c(C)c1Sc1ccc([N+](=O)[O-])cc1	5	-5	15*	-6	-40	-8
COc1ccc2oc(-c3ccc(NC(=O)c4ccc(N5CCOCC5)c([N+](=O)[O-])c4)cc3)nc2c1	.	-10	.	-4	109*	.
Cc1cccc(C2N=C(N)Nc3nc4ccccc4n32)c1 (stereo not drawn)	2	-13	-2	.	56*	-9
COc1cccc(NC(=O)Nc2ccc3c(c2)C(=O)N(C)C[C@@H](OC)[C@@H](C)CN(C)[C@@H](C)CO3)c1	-6	.	1	5	.	88*
COc1ccc(NC(=O)CCC(=O)c2cccs2)cc1S(=O)(=O)Nc1ccc(Cl)cc1	-3	3	.	.	-2	-12
Nc1ccc(C(=O)OCc2csc(-c3ccccc3)n2)cc1[N+](=O)[O-]	.	17	.	.	46*	.
CCOC(=O)c1cn2nc(Oc3ccccc3)ccc2n1	-12	-21	2	1	0	-15
O=C(C[C@@H]1C=C[C@H](NC(=O)Nc2ccc3c(c2)OCO3)[C@@H](CO)O1)NCc1ccccc1	-1	13	2	-4	-4	12
O=C(Cc1ccccc1)NS(=O)(=O)c1ccc(N=NN2CCOCC2)cc1	8	-16	-1	.	-20	-4
CC1CC(C)CN(S(=O)(=O)N2CCCC(C(=O)NCc3ccccc3Cl)C2)C1 (stereo not drawn)	1	12	0	2	.	-5
COc1ccc(NC(=O)Nc2ccc3c(c2)CC(=O)N([C@@H](C)CO)C[C@@H](C)[C@@H](CN(C)Cc2ccc4c(c2)OCO4)O3)cc1	-2	4	4	-3	-10	14
CCCCCCN1C[C@H](n2cc(COC(=O)c3ccccc3)nn2)[C@@H](O)C[C@@H]1c1ccc(C)cc1	15	13	0	6	163*	-9
O=C(C1=C(c2ccccc2)C(=O)c2ccccc2C1=O)c1ccccc1	61*	.	-2	.	-8	1
CCNc1nc(CC)nc2c1oc1ccccc12	.	-10	.	.	81*	.
CCCNC(=O)N1CC2(CN(S(=O)(=O)c3ccccc3)C2)c2c(n(C)c3cc(OC)ccc23)[C@H]1CO	25	14	5	.	0	10
